Here are results for 32 targets from the supplement of paper PMC10849652.

About 8,800 targets were measured; listed, in parts, are those with a hit and a random draw of the rest. About 0.5% of all pairs of compound and target were hits.

Sequence of UniProt Q8TDG4 (Q8TDG4 whole entry, looked up): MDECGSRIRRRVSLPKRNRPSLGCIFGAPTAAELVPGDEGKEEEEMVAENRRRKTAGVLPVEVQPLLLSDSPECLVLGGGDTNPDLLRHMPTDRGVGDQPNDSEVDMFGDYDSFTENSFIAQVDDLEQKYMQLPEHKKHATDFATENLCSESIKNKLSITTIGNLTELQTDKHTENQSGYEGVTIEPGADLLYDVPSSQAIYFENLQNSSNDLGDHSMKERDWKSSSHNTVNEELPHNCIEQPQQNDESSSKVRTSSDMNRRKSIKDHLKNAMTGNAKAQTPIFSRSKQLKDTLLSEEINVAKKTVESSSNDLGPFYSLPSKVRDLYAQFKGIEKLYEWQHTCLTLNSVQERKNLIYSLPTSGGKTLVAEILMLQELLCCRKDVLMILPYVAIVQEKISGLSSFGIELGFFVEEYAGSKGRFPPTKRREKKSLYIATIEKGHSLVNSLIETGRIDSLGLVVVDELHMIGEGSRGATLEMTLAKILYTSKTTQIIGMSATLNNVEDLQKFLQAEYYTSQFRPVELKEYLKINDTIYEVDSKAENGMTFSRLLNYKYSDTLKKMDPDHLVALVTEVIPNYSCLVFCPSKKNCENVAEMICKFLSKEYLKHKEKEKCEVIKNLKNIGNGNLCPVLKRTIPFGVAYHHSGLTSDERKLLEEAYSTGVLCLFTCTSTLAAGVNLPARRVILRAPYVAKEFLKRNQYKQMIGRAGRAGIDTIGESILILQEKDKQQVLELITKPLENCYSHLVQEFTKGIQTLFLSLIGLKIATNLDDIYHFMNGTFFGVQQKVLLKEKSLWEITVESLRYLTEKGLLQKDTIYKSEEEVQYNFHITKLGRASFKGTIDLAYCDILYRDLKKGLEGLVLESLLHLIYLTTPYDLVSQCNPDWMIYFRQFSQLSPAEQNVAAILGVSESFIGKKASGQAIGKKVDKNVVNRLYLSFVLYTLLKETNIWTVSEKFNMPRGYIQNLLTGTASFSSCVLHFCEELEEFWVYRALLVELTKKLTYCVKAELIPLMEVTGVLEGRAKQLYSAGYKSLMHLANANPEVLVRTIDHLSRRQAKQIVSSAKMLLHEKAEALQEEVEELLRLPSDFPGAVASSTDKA
Sequence of UniProt Q8NEC7 (Q8NEC7 whole entry, looked up): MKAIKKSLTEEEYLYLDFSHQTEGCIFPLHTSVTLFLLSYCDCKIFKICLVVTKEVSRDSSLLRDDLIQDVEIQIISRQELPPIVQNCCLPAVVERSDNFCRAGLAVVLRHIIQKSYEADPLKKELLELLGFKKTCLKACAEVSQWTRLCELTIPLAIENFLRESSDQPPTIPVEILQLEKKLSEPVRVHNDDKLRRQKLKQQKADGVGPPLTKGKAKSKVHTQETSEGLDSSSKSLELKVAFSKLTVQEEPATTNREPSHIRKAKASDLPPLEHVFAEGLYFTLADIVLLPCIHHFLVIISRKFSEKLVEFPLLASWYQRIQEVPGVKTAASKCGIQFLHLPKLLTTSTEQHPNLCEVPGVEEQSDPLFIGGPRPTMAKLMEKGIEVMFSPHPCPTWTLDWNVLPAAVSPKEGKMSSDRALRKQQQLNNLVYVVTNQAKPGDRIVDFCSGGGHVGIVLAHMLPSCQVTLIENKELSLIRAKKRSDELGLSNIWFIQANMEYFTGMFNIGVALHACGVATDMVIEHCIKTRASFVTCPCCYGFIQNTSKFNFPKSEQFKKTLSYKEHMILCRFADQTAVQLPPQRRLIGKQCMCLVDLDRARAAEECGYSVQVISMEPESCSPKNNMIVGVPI
Sequence of UniProt Q15046 (Q15046 whole entry, looked up): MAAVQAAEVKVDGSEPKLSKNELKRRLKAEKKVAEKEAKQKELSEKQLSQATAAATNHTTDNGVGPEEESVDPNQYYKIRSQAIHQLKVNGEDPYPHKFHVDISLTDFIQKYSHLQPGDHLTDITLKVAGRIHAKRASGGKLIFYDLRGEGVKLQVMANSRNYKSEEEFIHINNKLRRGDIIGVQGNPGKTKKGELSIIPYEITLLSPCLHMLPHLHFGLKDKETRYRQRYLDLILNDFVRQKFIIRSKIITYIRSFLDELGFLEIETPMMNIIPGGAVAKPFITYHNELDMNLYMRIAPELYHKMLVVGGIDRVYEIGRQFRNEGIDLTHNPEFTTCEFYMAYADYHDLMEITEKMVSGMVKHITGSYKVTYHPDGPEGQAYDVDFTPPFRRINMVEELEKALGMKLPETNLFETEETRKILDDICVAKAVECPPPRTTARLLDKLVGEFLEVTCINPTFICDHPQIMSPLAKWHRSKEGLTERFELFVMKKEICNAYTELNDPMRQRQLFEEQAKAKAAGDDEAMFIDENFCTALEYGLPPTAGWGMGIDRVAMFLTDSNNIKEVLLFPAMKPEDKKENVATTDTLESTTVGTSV
Sequence of UniProt Q14103 (Q14103 whole entry, looked up): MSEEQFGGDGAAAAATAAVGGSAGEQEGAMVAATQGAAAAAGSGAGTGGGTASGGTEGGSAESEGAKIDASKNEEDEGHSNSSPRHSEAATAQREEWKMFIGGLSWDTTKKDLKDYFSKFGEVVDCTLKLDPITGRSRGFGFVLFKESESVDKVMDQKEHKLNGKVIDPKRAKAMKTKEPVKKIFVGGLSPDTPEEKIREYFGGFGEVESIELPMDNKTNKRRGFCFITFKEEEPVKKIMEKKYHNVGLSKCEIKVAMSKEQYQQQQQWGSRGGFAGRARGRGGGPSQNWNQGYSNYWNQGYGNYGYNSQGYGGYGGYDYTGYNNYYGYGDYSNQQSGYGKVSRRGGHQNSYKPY
Sequence of UniProt Q9NPR9 (Q9NPR9 whole entry, looked up): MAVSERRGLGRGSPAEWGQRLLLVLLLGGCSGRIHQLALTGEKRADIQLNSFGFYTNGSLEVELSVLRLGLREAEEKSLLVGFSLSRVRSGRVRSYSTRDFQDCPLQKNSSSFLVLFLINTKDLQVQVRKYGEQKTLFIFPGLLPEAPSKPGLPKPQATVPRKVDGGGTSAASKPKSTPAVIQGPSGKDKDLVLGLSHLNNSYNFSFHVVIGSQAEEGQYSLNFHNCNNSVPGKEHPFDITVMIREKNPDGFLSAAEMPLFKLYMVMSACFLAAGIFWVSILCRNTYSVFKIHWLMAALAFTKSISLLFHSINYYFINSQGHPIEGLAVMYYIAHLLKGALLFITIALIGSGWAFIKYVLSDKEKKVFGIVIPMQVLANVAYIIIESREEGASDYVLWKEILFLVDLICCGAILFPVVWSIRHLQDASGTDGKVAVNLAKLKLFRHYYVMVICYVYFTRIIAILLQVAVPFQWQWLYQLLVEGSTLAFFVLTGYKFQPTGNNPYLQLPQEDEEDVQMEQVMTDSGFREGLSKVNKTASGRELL
Sequence of UniProt Q99871 (Q99871 whole entry, looked up): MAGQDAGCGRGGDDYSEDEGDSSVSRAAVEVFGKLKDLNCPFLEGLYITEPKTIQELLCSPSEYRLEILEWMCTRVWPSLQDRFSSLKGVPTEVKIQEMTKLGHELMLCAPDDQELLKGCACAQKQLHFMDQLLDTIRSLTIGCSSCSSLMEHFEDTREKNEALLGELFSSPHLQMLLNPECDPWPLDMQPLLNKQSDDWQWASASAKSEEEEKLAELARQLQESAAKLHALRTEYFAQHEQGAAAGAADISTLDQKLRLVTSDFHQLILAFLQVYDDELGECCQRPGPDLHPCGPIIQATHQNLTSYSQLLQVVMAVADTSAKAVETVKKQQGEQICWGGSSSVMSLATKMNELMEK
Sequence of UniProt Q9H4A5 (Q9H4A5 whole entry, looked up): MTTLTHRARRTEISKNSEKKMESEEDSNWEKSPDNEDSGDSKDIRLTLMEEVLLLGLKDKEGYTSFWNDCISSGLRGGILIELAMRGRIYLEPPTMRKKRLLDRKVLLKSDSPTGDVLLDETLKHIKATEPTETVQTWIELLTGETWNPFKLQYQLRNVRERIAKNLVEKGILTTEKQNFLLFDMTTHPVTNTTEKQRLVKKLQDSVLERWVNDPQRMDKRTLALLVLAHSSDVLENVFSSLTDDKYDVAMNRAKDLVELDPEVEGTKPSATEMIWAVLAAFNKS
Sequence of UniProt P51617 (P51617 whole entry, looked up): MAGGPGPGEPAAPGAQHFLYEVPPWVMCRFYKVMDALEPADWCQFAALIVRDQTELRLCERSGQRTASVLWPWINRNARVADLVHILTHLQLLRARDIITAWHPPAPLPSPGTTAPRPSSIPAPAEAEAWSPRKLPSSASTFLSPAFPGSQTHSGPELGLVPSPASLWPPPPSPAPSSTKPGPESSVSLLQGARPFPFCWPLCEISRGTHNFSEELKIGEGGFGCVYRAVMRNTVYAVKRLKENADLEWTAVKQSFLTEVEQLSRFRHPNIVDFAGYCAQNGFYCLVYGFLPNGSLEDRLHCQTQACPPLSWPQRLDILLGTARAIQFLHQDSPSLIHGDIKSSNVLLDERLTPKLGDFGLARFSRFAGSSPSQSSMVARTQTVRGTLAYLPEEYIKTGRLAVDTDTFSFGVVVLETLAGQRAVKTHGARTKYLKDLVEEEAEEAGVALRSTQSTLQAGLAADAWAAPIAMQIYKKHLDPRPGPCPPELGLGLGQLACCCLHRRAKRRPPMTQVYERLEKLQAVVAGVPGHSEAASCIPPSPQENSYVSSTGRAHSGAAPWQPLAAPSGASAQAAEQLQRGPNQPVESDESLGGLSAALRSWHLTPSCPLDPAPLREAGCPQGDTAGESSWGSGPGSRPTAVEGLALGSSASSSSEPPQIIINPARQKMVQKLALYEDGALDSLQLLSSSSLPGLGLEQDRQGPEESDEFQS
Sequence of UniProt Q9BXW7 (Q9BXW7 whole entry, looked up): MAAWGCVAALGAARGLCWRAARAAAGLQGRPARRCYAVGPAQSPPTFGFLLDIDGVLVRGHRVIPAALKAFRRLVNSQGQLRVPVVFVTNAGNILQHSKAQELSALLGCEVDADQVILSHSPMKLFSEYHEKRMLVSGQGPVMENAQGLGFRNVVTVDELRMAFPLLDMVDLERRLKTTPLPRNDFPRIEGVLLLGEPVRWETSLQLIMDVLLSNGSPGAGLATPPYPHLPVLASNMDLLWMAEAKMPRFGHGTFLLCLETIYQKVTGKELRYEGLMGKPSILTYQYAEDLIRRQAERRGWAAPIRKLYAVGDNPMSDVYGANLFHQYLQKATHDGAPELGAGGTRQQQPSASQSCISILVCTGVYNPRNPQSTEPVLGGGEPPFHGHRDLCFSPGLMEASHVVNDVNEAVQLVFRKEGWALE

Compound in the first assay: Cc1sc2c(c1C)C(c1ccc(Cl)cc1)=N[C@@H](CC(=O)OC(C)(C)C)c1nnc(C)n1-2
The assay can be described thus: log2 fold change, soluble protein after heating vs DMSO (PISA); higher = thermal stabilisation; K562 lysate, 10 uM; active = over 0.2 and 3.5 SD of the protein, either way, in both replicates (recomputed). A digest of the protocol:
(§1)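 Dounce homogenisation of K562 pellets in PBS pH 7.4 with 1 mM MgCl2 produced a crude extract, used at 1 mg/mL protein. Exposure to 10 μM compound lasted 30 min, and aliquots were then heated for 3 min across 48°C-58°C, pooled and brought to 0.5% NP-40 at 4°C. The supernatant after 21,000xg for 90 min was quantified by TMTpro 16plex LC-MS/MS with channel sums equalised. Duplicate values are given as log-two fold change in thermal stability relative to solvent controls.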
GOLPH3L (UniProt Q9H4A5): the log2 fold change was -0.009 (inactive).

As to IRAK1 (UniProt P51617), the log2 fold change was 0.004 (inactive).

On to GSTCD (UniProt Q8NEC7), for which the log2 fold change was -0.055 (inactive).

In the case of IMMT (UniProt C9J406), the log2 fold change was 0.077 (inactive).

Consider HNRNPD isoform 2 (UniProt Q14103), for which the log2 fold change is 0.018 (inactive).

GPR108 (UniProt Q9NPR9): the log2 fold change was -0.066 (inactive).

Consider HAUS7 isoform 2 (UniProt Q99871), for which the log2 fold change is 0.069 (inactive).

Consider GSE1 (UniProt Q14687), for which the log2 fold change is -0.015 (inactive).

For KARS1 (UniProt Q15046), the log2 fold change was 0.045 (inactive).

For the target HELQ (UniProt Q8TDG4), the log2 fold change is -0.004 (inactive).

Compound in another assay: c1ccc([C@@H]2C[C@H]2NC2CCNCC2)cc1
Described as above. A digest of the protocol:
as §1
Turning to GTF2A1 (UniProt P52655), the log2 fold change was 0.202 (inactive).

Consider HECTD3 (UniProt Q5T447), for which the log2 fold change was 0.06 (inactive).

For IARS2 (UniProt Q9NSE4), the log2 fold change is 0.119 (inactive).

For GLUD2 (UniProt P49448), the log2 fold change was 0.022 (inactive).

Take INTS14 (UniProt Q96SY0): the log2 fold change is 0.009 (inactive).

Regarding HMBOX1 isoform 5 (UniProt Q6NT76), the log2 fold change is -0.114 (inactive).

As for IGF2BP2 (UniProt Q9Y6M1), the log2 fold change is 0.008 (inactive).

HDHD5 (UniProt Q9BXW7): the log2 fold change is -0.012 (inactive).

Turning to HEATR6 (UniProt Q6AI08), the log2 fold change is 0.014 (inactive).

Turning to HADHB (UniProt P55084), the log2 fold change is -0.048 (inactive).

With GRB10 (UniProt Q13322), the log2 fold change was -0.078 (inactive).

For the target GSTZ1 (UniProt G3V4T6), the log2 fold change was -0.042 (inactive).

For the target HDAC2 (UniProt Q92769), the log2 fold change was -0.004 (inactive).

On to GPA33 (UniProt Q99795), for which the log2 fold change was -0.514 (active).

With IMPDH2 (UniProt P12268), the log2 fold change was 0.017 (inactive).

On to HDAC1 (UniProt Q13547), for which the log2 fold change is -0.015 (inactive).

Regarding GLYR1 (UniProt Q49A26), the log2 fold change was 0.043 (inactive).

For HS1BP3 (UniProt Q53T59), the log2 fold change was -0.053 (inactive).

Regarding HNRNPLL (UniProt Q8WVV9), the log2 fold change was 0.036 (inactive).

Regarding ICAM2 (UniProt P13598), the log2 fold change was 0.084 (inactive).

Take HADHA (UniProt P40939): the log2 fold change is -0.008 (inactive).

GTF3C5 isoform 3 (UniProt Q9Y5Q8): the log2 fold change was 0.016 (inactive).

Consider GOLPH3L (UniProt Q9H4A5), for which the log2 fold change was 0.021 (inactive).

On to IRAK1 (UniProt P51617), for which the log2 fold change is 0.026 (inactive).

For the target GSTCD (UniProt Q8NEC7), the log2 fold change is 0.007 (inactive).

Take IMMT (UniProt C9J406): the log2 fold change is -0.056 (inactive).

In the case of HNRNPD isoform 2 (UniProt Q14103), the log2 fold change is 0.125 (inactive).

For GPR108 (UniProt Q9NPR9), the log2 fold change was 0.014 (inactive).

For HAUS7 isoform 2 (UniProt Q99871), the log2 fold change was 0.032 (inactive).

For GSE1 (UniProt Q14687), the log2 fold change was 0.184 (inactive).

For KARS1 (UniProt Q15046), the log2 fold change is 0.045 (inactive).

On to HELQ (UniProt Q8TDG4), for which the log2 fold change is -0.074 (inactive).
